Screens deposited in PubChem BioAssay by Sanford-Burnham Center for Chemical Genomics.
UBC9 SUMO inh: inhibitors of in vitro SUMOylation cascade, primary screen, biochemical, HTRF, uHTS | HTRF SUMOylation assay, SAE1/SAE2 + UBC9 | 290,000 compounds, 0.36% hits | AID 2006, 2009 | SUMO-conjugating enzyme UBC9 (Homo sapiens), P63279 | inhibition, % at 35 µM; in the data active means inhibition above about 50%, passing the limit was not always enough
p-CIP stab down: p/CIP-EGFP fusion destabilizers, primary screen, fluorescence, F442A cells | Q05BA5 | decrease of EGFP signal, % at 10 µM | AID 1984, 2009 | 16 h | 290,000 compounds, 0.01% hits;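 active means EGFP signal decrease of at least 30% at 10 µM or well 3 SD below plate mean, unless failing retest; inactive means the rest, including hits failing retest or dose response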
Target sequence (Q05BA5 1-1403): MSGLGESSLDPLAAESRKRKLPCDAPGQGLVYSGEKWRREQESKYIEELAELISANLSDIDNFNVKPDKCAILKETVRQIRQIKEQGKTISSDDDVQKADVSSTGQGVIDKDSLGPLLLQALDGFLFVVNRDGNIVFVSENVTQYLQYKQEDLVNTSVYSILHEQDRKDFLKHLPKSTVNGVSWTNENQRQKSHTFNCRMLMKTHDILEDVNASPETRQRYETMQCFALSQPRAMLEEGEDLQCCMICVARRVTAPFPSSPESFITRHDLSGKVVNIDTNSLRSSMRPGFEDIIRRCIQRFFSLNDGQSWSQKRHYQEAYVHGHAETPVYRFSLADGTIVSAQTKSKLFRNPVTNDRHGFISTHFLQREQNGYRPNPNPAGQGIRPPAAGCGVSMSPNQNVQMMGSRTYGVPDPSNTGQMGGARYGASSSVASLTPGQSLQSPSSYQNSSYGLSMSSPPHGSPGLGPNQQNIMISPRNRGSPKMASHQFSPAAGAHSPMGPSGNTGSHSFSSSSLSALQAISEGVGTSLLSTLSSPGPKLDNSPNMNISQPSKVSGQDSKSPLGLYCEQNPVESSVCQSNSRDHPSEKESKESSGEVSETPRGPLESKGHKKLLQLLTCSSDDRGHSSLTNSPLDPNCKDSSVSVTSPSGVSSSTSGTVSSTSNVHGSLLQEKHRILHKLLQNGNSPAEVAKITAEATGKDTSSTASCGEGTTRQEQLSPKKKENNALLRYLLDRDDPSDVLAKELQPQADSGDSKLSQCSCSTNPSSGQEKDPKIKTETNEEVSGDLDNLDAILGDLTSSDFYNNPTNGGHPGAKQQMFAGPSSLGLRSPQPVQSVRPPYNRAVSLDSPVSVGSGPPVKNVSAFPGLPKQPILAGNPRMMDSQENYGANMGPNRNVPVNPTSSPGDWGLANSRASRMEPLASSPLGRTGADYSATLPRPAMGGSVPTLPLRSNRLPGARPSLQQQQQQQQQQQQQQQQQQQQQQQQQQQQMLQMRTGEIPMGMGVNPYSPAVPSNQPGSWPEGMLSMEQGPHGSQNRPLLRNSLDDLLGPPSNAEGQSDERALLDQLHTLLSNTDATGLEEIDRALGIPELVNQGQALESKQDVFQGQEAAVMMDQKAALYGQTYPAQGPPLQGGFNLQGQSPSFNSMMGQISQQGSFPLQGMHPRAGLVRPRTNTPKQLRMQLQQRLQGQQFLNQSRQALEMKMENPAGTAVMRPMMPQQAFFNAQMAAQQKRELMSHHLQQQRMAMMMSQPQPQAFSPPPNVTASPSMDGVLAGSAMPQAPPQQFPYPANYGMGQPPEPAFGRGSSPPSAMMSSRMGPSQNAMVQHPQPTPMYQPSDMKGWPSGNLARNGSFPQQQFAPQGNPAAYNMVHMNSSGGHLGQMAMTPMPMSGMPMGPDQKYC
NadD block: inhibitors of S. aureus NadD, primary screen, biochemical, colorimetric, uHTS; Nicotinate-nucleotide adenylyltransferase NadD (Staphylococcus aureus N315); purified NadD enzyme, colorimetric absorbance read-out; AID 602399, 2012; inhibition, % at 20 µM; 360,000 compounds, 0.78% hits; in the data active means inhibition above about 26%
PHOSPHO1 inh: PubChem AID 1565 | Phosphoethanolamine/phosphocholine phosphatase (Homo sapiens), Q8TCT1 | recombinant PHOSPHO1, absorbance phosphatase assay | inhibition, % at 13.3 µM | 290,000 compounds, 1.1% hits; in the data active means inhibition above about 60%
Numbers stand for hits. Sampled rows, rich in hits. Any-hit rate of the full collection: about 1.8%.

`CCCCc1ccc(S(=O)(=O)NC(=O)C2(C)CCN2C(=O)C/C=C/c2ccccc2)cc1` (centres undefined) gave NadD block inactive.
For CCc1ccc(CN(C)Cc2c(C(=O)N3CCOCC3)nc3c(C)cccn23)nc1 the results were NadD block inactive.
For CC(=O)c1cccc2c1OC(C)C(=O)N2Cc1ccc(Cl)cc1 (centres undefined) the results were NadD block inactive.
Screening COCCNC(=O)C1(C)CCN(Cc2csc(-c3ccc(Cl)cc3)n2)C1 (centres undefined) returned NadD block inactive.
CCOC(=O)C1(C)CCCCN1C(=O)c1cccnc1 (centres undefined) was read as NadD block inactive.
O=C(/C=C/c1cccc([N+](=O)[O-])c1)NC(=S)Nc1ccccc1C(=O)O was read as UBC9 SUMO inh inactive, p-CIP stab down inactive and PHOSPHO1 inh inactive.
Screening CC(NC(=O)c1ccc(C(F)(F)F)cc1)C(c1ccccc1)N1CCOCC1 (centres undefined) returned UBC9 SUMO inh inactive, p-CIP stab down inactive, NadD block inactive and PHOSPHO1 inh 63.
Screening CCOc1cc(/C=C2\C(=N)N3N=C(C)SC3=NC2=O)ccc1OCCOc1cccc(OC)c1 returned UBC9 SUMO inh inactive, p-CIP stab down inactive, NadD block 44.5 and PHOSPHO1 inh inactive.
`Cn1c(C(=O)NCC2CCCO2)cc2c(=O)n3ccccc3nc21` (centres undefined) gave UBC9 SUMO inh 52.9, p-CIP stab down inactive, NadD block inactive and PHOSPHO1 inh inactive.
Screening O=c1c(-c2ccccc2)coc2c(CN3CCCC3)c(O)ccc12 returned UBC9 SUMO inh 50.3, p-CIP stab down inactive, NadD block inactive and PHOSPHO1 inh inactive.
OC(c1ccccc1)(c1nc(-c2cccc3cccnc23)cs1)C(F)(F)F (centres undefined) was read as NadD block inactive.
`COc1ccc(-c2cc(-c3n[nH]c(=S)n3-c3cccc4ccccc34)[nH]n2)cc1` gave UBC9 SUMO inh inactive, p-CIP stab down inactive, NadD block inactive and PHOSPHO1 inh inactive.
CCC1(C)Cc2c(sc3c2c(=O)n(-c2ccccc2)c(=O)n3C)CO1 (centres undefined) was read as UBC9 SUMO inh inactive, p-CIP stab down inactive, NadD block inactive and PHOSPHO1 inh 76.8.
CCOc1ccc2nc(SCC(=O)Nc3ccc(S(=O)(=O)N4CCCC4)cc3)c(C)cc2c1 was read as UBC9 SUMO inh inactive, p-CIP stab down inactive, NadD block inactive and PHOSPHO1 inh inactive.
`CC(=O)c1cccc(CN2CCN(Cc3ccc(F)cc3)C(CCO)C2)c1` (centres undefined) gave UBC9 SUMO inh inactive, p-CIP stab down inactive, NadD block inactive and PHOSPHO1 inh 60.1.
Screening O=C(NCCc1ccccc1)C1CCCN(c2ncnc3c2nc2n3CCCCC2)C1 (centres undefined) returned UBC9 SUMO inh inactive, p-CIP stab down inactive, NadD block inactive and PHOSPHO1 inh inactive.
Screening CCOC(=O)CSc1nc2ccccc2c(=O)n1CCN1CCOCC1 returned UBC9 SUMO inh inactive, p-CIP stab down inactive, NadD block inactive and PHOSPHO1 inh inactive.
`COCCNC(=O)c1ccc(Cn2c(=S)[nH]c3cc4c(cc3c2=O)OCO4)cc1` gave UBC9 SUMO inh inactive, p-CIP stab down inactive, NadD block inactive and PHOSPHO1 inh 97.6.
`O=C(Cn1cnc([N+](=O)[O-])n1)NC1CC1` gave UBC9 SUMO inh inactive, p-CIP stab down inactive, NadD block inactive and PHOSPHO1 inh 68.5.
For O=C(NCc1ccccn1)[C@@H]1CCCN1C(=O)[C@@H]1CCCN1C(=O)c1cccc(Cl)c1 the results were NadD block inactive.
`Cc1[nH]n(-c2ncc(-c3ccccc3)s2)c(=O)c1C(c1ccc(Br)cc1)C(C#N)C#N` (centres undefined) gave UBC9 SUMO inh 64, p-CIP stab down inactive, NadD block inactive and PHOSPHO1 inh inactive.
CN(c1ccc(C(=O)Nc2cccnc2)cc1)S(=O)(=O)c1ccc(Cl)cc1 was read as UBC9 SUMO inh inactive, p-CIP stab down inactive, NadD block inactive and PHOSPHO1 inh 62.8.
COc1cccc(CNC(=O)[C@@H]2CCCN2C(=O)[C@H]2CCCCN2C(=O)c2ccccc2C)c1 was read as NadD block inactive.
O=C(Nn1c(O)c(C=C2N=c3ccccc3=N2)sc1=S)c1cccc(Cl)c1 was read as UBC9 SUMO inh inactive, p-CIP stab down inactive, NadD block inactive and PHOSPHO1 inh 86.
